# Assay results published in PubChem BioAssay (EPA / NIEHS).
# Where “and” joins values, the source holds several entries; their conditions need not be identical. Identical values can stand only once. Inconclusive results are not listed. Calls of active or inactive are those of the source. The calls were made as follows: active = hit-call score of the fitted dose curve at least 0.9, where 1 is the maximum; inconclusive = response in the unintended direction; inactive = score below 0.9.
# What was measured:
# [1] = target: human MET Proto-Oncogene, Receptor Tyrosine Kinase (MET), MET (gene 4233) (UniProt P08581); assay: NVS_ENZ_hMet: NovaScreen (NVS) Enzymatic Assay for human MET Proto-Oncogene, Receptor Tyrosine Kinase (MET) (AID 2283180)
# Outline: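 Cell-free MET kinase assay using recombinant protein and fluorescent substrate, with mobility-shift separation; read 1 h after dosing. Primary duplicate at 25 uM; actives in singleton concentration-response to 50 uM maximum. Signal loss versus DMSO.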
# [2] = target: human Mitogen- and Stress-activated Protein Kinase-1 (Msk1), RPS6KA5 (gene 9252) (UniProt O75582); assay: NVS_ENZ_hMsk1: NovaScreen (NVS) Enzymatic Assay for human Mitogen- and Stress-activated Protein Kinase-1 (Msk1) (AID 2283187)
# Outline: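 Recombinant kinase with fluorescent substrate; product separated by electrophoretic mobility shift, read 1 h after dosing. Screened in duplicate at 25 uM; hits (e.g. ≥30% inhibition) tested in concentration–response up to 50 uM. DMSO baseline.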
# [3] = target: human NIMA (Never In Mitosis Gene A)-Related Kinase 2 (NEK2), NEK2 (gene 4751) (UniProt P51955); assay: NVS_ENZ_hNEK2: NovaScreen (NVS) Enzymatic Assay for human NIMA (Never In Mitosis Gene A)-Related Kinase 2 (NEK2) (AID 2283188)
# Outline: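 Cell-free NEK2 enzyme activity after 1 h exposure, read by fluorescence with electrophoretic mobility shift separating substrate and product. Primary screen in duplicate at 25 uM; actives then run as concentration series. Loss of signal versus DMSO scored.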
# [4] = target: human p21 Activated Kinase 4 (PAK4), PAK4 (gene 10298) (UniProt O96013); assay: NVS_ENZ_hPAK4: NovaScreen (NVS) Enzymatic Assay for human p21 Activated Kinase 4 (PAK4) (AID 2283189)
# Outline: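 Cell-free recombinant human PAK4 activity assay; fluorescent substrate and product separated by electrophoretic mobility shift, read 1 h after dosing. Initially tested in duplicate at 25 uM, relative to DMSO baseline.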
# [5] = target: human Phosphodiesterase 4A1 (PDE4A1), PDE4A (gene 5141) (UniProt P27815); assay: NVS_ENZ_hPDE4A1: NovaScreen (NVS) Enzymatic Assay for human Phosphodiesterase 4A1 (PDE4A1) (AID 2283191)
# Outline: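 Cell-free recombinant human PDE4A1 with fluorescent substrate; product separated by electrophoretic mobility shift, 1 h. Screened at 25 uM, then up to 50 uM in concentration-response; loss of signal fitted against DMSO.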
# [6] = target: human Phosphodiesterase 5 (PDE5), PDE5A (gene 8654) (UniProt O76074); assay: NVS_ENZ_hPDE5: NovaScreen (NVS) Enzymatic Assay for human Phosphodiesterase 5 (PDE5) (AID 2283194)
# Outline: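 Recombinant human PDE5 with specific substrate, read 1 h after dosing by fluorescence with electrophoretic mobility-shift separation of substrate and product. Initial single-concentration duplicate screen at 25 uM, actives followed in concentration series; loss of activity versus DMSO.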
# [7] = target: human Phosphodiesterase 10 (PDE10), PDE10A (gene 10846) (UniProt Q9Y233); assay: NVS_ENZ_hPDE10: NovaScreen (NVS) Enzymatic Assay for human Phosphodiesterase 10 (PDE10) (AID 2283195)
# Outline: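 PDE10A, cell-free; 1 h incubation; fluorescence intensity + electrophoretic mobility shift separating substrate/product; DMSO = baseline; 25 uM duplicate primary, CRC up to 50 uM.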
# [8] = target: human Phosphoinositide 3-kinase alpha (PI3Ka), PIK3CA (gene 5290) (UniProt P42336); assay: NVS_ENZ_hPI3Ka: NovaScreen (NVS) Enzymatic Assay for human Phosphoinositide 3-kinase alpha (PI3Ka) (AID 2283196)
# Outline: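 Fluorescence/mobility-shift readout of substrate conversion by recombinant enzyme, 1 h post-dosing. Primary screen in duplicate at 25 uM; actives (e.g. ≥30% inhibition) retested in singleton concentration-response, top concentration 50 uM.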
# PPP2CA (gene 5515) = PPP2CA (gene 5515) (UniProt P67775); assay: NVS_ENZ_hPPP2CA: NovaScreen (NVS) Enzymatic Assay for human Protein Phosphatase 2 Aatalytic subunit Alpha (PPP2CA) (AID 2283199)
# Outline: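 Recombinant human PPP2CA with fluorescent substrate; product separated from substrate by electrophoretic mobility shift, read 1.33 h after dosing. Duplicate single-point at 25 uM, then singleton concentration-response up to 50 uM; loss of signal versus DMSO.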
# [9] = target: Serine/threonine-protein phosphatase PP1-alpha catalytic subunit (Homo sapiens) (UniProt P62136); assay: NVS_ENZ_hPPP1CA: NovaScreen (NVS) Enzymatic Assay for human Protein Phosphatase 1 Aatalytic subunit Alpha (PPP1CA) (AID 2283200)
# Outline: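 Recombinant enzyme activity read by fluorescence with electrophoretic mobility shift separating substrate from product, 1.33 h after dosing; loss of signal vs DMSO baseline. Primary screen in duplicate at 25 uM; actives retested in concentration-response up to 50 uM.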
# [10] = target: human Protein Tyrosine Phosphatase Non-receptor Type 1 (PTPN1), PTPN1 (gene 5770) (UniProt P18031); assay: NVS_ENZ_hPTPN1: NovaScreen (NVS) Enzymatic Assay for human Protein Tyrosine Phosphatase Non-receptor Type 1 (PTPN1) (AID 2283201)
# Outline: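 Cell-free fluorogenic-substrate activity assay on recombinant enzyme, read 1.33 h after dosing by fluorescence and electrophoretic mobility shift; loss of signal vs DMSO baseline. Primary screen in duplicate at 25 uM, hits then run in concentration-response up to 50 uM.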
# [11] = target: human Matrix Metalloproteinase-7 (MMP7), MMP7 (gene 4316) (UniProt P09237); assay: NVS_ENZ_hMMP7: NovaScreen (NVS) Enzymatic Assay for human Matrix Metalloproteinase-7 (MMP7) (AID 2283183)
# Outline: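 Cell-free fluorescence enzymatic assay read 1 h after compound addition, activity loss analyzed against DMSO. Primary duplicate testing at 25 uM; compounds meeting threshold rerun in singleton concentration-response up to 50 uM.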
# [12] = target: human Matrix Metalloproteinase-9 (MMP9), MMP9 (gene 4318) (UniProt P14780); assay: NVS_ENZ_hMMP9: NovaScreen (NVS) Enzymatic Assay for human Matrix Metalloproteinase-9 (MMP9) (AID 2283190);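 also: cell-free recombinant MMP9 protease activity read by fluorescent substrate signal; active means inhibition seen as loss of fluorescence signal versus DMSO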
# Outline: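 Extracted enzyme, fluorescent substrate, 1 h post-dose read. Single conc 25 uM in duplicate, then concentration series for actives. Activity = signal loss relative to DMSO negative control.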
# [13] = target: human Matrix Metalloproteinase-1 (MMP1), MMP1 (gene 4312) (UniProt P03956); assay: NVS_ENZ_hMMP1: NovaScreen (NVS) Enzymatic Assay for human Matrix Metalloproteinase-1 (MMP1) (AID 2283181)
# Outline: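 Human MMP1 enzyme activity measured by fluorescence 1 h after dosing, cell-free, with a specific substrate. Screened in duplicate at 25 uM; hits (e.g. 30% inhibition) run in concentration-response up to 50 uM; loss of signal versus DMSO.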
# [14] = target: Mitogen-activated protein kinase 3 (Homo sapiens) (UniProt P27361); assay: NVS_ENZ_hMAPK3: NovaScreen (NVS) Enzymatic Assay for human Mitogen-Activated Protein Kinase 3 (MAPK 3) (AID 2283177)
# Outline: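 Cell-free enzymatic assay with recombinant protein and specific substrate; fluorescence and electrophoretic mobility shift read-out 1 h after dosing. Primary screen duplicate at 25 uM; actives then run in concentration-response up to 50 uM, loss of signal versus DMSO.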
# [15] = target: human Matrix Metalloproteinase-3 (MMP3), MMP3 (gene 4314) (UniProt P08254); assay: NVS_ENZ_hMMP3: NovaScreen (NVS) Enzymatic Assay for human Matrix Metalloproteinase-3 (MMP3) (AID 2283185)
# Outline: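 Cell-free recombinant human MMP3 activity, fluorescence intensity read 1 h after dosing. Primary screen duplicate at 25 uM, actives retested in concentration series; loss of signal vs DMSO baseline.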
# [16] = target: cAMP-dependent protein kinase catalytic subunit alpha (Homo sapiens) (UniProt P17612); assay: NVS_ENZ_hPKA: NovaScreen (NVS) Enzymatic Assay for human Protein Kinase A (PKA) (AID 2283192)
# Outline: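 Recombinant human PKA with specific fluorescent substrate, product separated by electrophoretic mobility shift, read 1 h after dosing. Primary screen at 25 uM in duplicate; actives then run in concentration-response up to 50 uM, activity relative to DMSO.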
# Chain of human Phosphoinositide 3-kinase alpha (PI3Ka), PIK3CA (gene 5290) (P42336 whole entry, looked up): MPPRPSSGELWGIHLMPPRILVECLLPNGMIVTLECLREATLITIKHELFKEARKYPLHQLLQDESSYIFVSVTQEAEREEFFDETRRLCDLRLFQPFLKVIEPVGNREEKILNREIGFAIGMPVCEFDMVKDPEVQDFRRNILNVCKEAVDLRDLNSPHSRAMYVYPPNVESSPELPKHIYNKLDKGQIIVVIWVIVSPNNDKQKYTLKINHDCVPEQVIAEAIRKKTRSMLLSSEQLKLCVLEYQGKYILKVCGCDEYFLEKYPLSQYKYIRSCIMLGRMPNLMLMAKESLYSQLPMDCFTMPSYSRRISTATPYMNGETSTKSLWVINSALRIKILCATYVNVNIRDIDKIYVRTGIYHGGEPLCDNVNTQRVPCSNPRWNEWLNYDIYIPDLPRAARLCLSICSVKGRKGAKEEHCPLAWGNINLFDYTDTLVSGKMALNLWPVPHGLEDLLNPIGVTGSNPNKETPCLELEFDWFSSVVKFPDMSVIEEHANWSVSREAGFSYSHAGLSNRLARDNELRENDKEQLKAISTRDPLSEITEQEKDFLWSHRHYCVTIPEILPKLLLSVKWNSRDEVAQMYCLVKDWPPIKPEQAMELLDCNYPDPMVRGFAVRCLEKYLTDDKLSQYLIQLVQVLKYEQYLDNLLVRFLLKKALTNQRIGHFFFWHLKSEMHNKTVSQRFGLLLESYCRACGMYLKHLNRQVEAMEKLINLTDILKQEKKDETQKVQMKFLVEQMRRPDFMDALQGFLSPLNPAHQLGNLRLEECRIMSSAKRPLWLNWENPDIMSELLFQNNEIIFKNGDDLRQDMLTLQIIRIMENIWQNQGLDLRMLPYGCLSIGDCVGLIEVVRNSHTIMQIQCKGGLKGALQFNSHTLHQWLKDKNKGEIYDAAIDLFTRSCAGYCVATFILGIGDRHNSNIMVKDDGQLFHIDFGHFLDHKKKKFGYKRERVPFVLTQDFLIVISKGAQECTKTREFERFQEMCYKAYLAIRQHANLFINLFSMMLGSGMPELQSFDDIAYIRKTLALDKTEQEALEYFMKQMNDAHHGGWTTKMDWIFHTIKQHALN
# Chain of Serine/threonine-protein phosphatase PP1-alpha catalytic subunit (Homo sapiens) (P62136 whole entry, looked up): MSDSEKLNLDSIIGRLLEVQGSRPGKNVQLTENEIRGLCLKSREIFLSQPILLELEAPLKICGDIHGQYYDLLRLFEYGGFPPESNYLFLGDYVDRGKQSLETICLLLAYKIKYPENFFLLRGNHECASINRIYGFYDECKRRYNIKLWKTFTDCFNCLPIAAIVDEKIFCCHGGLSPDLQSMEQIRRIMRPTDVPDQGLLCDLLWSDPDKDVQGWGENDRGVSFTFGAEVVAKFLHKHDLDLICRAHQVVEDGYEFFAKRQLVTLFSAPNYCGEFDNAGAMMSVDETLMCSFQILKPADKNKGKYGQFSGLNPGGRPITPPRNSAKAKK
# Chain of PPP2CA (gene 5515) (P67775 whole entry, looked up): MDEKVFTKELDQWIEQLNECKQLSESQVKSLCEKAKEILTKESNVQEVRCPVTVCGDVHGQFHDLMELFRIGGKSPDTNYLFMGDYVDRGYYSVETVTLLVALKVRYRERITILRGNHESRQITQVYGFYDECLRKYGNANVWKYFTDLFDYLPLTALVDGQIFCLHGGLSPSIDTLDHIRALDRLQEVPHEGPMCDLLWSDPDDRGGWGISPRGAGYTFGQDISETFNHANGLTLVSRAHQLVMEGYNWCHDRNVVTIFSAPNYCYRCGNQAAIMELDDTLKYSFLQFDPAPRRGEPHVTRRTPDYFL
# Chain of human Matrix Metalloproteinase-7 (MMP7), MMP7 (gene 4316) (P09237 whole entry, looked up): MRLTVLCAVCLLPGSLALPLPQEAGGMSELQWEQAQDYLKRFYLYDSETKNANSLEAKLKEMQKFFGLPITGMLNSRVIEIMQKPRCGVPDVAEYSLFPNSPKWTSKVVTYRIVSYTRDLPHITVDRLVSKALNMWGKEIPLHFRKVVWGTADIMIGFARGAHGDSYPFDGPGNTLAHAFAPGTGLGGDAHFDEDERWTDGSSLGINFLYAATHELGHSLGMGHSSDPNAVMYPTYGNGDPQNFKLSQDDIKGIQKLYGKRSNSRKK
# Chain of human MET Proto-Oncogene, Receptor Tyrosine Kinase (MET), MET (gene 4233) (P08581 whole entry, looked up): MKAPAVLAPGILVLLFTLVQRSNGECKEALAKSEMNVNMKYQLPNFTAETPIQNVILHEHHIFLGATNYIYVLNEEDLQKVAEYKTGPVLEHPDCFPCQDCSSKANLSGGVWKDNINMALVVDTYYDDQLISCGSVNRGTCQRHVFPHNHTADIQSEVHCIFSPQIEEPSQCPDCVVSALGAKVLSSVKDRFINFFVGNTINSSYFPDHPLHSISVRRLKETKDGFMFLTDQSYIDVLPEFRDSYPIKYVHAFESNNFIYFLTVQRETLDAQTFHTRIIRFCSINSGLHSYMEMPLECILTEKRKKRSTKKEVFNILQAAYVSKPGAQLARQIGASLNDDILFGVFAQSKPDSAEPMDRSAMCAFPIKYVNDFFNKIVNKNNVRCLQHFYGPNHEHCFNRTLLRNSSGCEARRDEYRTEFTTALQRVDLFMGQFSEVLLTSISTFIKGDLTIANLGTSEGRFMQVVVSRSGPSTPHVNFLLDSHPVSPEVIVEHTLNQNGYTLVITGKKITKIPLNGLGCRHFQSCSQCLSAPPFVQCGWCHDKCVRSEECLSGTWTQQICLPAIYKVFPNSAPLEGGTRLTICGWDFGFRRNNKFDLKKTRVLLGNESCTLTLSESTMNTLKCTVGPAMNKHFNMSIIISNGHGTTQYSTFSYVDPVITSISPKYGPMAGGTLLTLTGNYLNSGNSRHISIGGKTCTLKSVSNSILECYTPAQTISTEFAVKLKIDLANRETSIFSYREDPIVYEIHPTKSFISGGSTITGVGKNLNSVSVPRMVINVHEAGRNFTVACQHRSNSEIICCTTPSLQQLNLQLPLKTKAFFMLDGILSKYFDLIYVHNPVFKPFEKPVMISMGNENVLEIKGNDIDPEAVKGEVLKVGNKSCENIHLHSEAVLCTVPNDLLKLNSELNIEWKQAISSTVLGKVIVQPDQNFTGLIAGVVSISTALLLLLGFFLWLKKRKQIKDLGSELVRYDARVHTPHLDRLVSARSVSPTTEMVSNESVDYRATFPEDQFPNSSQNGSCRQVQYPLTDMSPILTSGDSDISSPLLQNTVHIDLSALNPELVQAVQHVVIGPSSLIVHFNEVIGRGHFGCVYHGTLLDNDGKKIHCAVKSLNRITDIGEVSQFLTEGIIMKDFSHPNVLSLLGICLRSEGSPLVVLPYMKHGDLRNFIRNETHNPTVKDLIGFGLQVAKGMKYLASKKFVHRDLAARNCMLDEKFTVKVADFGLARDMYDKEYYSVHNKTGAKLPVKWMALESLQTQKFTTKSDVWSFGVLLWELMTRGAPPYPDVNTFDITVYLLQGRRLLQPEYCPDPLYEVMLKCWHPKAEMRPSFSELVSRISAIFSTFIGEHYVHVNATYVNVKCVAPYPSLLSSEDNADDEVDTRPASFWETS
# Chain of human Phosphodiesterase 4A1 (PDE4A1), PDE4A (gene 5141) (P27815 whole entry, looked up): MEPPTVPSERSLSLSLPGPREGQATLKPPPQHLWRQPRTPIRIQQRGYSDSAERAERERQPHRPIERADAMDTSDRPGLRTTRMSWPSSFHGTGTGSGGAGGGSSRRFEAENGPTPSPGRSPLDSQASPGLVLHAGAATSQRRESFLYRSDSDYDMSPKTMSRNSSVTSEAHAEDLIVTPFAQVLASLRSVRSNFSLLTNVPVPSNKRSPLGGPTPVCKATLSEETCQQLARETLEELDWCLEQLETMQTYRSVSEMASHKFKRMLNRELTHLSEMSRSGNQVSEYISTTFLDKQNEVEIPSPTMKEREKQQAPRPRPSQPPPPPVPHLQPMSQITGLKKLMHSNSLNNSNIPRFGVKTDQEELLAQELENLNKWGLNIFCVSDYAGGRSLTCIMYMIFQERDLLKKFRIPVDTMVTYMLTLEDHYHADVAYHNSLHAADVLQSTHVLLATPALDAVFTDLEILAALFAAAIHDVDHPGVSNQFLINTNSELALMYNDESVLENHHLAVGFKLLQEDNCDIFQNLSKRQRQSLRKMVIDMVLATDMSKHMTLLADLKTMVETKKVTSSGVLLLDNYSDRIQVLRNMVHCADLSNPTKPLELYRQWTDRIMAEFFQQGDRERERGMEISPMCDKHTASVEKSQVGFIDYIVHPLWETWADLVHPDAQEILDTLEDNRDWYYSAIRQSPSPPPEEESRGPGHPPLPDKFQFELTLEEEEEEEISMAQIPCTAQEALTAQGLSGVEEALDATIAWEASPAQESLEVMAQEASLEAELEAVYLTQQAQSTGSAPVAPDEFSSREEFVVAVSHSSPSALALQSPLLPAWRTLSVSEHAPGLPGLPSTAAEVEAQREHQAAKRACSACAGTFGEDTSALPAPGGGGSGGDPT
# Chain of human Matrix Metalloproteinase-9 (MMP9), MMP9 (gene 4318) (P14780 whole entry, looked up): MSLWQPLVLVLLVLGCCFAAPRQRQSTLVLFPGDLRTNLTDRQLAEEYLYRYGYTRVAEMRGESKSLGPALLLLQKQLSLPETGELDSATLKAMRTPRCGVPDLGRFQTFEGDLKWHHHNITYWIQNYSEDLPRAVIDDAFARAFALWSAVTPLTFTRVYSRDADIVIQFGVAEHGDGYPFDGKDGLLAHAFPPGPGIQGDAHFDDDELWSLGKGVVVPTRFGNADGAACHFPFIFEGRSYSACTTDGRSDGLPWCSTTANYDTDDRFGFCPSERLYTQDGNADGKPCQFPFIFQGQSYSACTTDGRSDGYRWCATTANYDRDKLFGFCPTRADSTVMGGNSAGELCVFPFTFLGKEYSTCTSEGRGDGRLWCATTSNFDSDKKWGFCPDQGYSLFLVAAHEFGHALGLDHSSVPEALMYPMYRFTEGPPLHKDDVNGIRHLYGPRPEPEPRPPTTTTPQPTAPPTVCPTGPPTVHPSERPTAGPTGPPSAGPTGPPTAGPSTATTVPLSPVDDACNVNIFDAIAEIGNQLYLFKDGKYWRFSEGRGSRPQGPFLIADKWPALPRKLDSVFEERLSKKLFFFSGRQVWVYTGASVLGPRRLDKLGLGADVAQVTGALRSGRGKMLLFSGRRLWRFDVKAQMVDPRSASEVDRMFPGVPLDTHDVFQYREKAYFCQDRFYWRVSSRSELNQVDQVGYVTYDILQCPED
smiles,measurement,setting,value
CCCN(CCC)c1c([N+](=O)[O-])cc(S(N)(=O)=O)cc1[N+](=O)[O-],outcome,[1],inactive
same,outcome,[2],inactive
same,outcome,[3],inactive
same,outcome,[4],inactive
same,outcome,[5],inactive
same,outcome,[6],inactive
same,outcome,[7],inactive
same,outcome,[8],inactive
same,outcome,PPP2CA (gene 5515),inactive
same,outcome,[9],inactive
same,outcome,[10],inactive
Cc1ccc(-c2c(Cl)nc(C#N)n2S(=O)(=O)N(C)C)cc1,AC50,[6],11.7 µM (active)
COc1nc(C)nc(NC(=O)NS(=O)(=O)c2ccccc2CCC(F)(F)F)n1,outcome,[1],inactive
same,outcome,[11],inactive
same,AC50,[6],25 µM (active)
same,outcome,[8],inactive
CC1COC(Cn2cncn2)(c2ccc(Oc3ccc(Cl)cc3)cc2Cl)O1 (configuration not stated),outcome,[12],inactive
same,outcome,[6],inactive
CCNc1nc(Cl)nc(NC(C)C)n1,AC50,[5],1.22 µM (active)
same,AC50,[6],4.96 µM (active) and 8.17 µM (active)
CS/C(C)=N/OC(=O)N(C)SN(C)C(=O)O/N=C(\C)SC,outcome,[8],inactive
Oc1ccccc1-c1ccccc1,outcome,[9],inactive
CCCC1COC(Cn2cncn2)(c2ccc(Cl)cc2Cl)O1 (configuration not stated),AC50,[13],6.45 µM (active)
C=CCC1=C(C)[C@@H](OC(=O)[C@@H]2[C@@H](C=C(C)C)C2(C)C)CC1=O,outcome,[14],inactive
N#Cc1nn(-c2c(Cl)cc(C(F)(F)F)cc2Cl)c(N)c1S(=O)C(F)(F)F (configuration not stated),outcome,[15],inactive
same,outcome,[16],inactive
same,outcome,[8],inactive
COc1nc(NC(C)C)nc(NC(C)C)n1,AC50,[5],13.4 µM (active)
COc1cnc(OC)n2nc(NS(=O)(=O)c3c(OCC(F)F)cccc3C(F)(F)F)nc12,outcome,[14],inactive
same,outcome,[7],inactive
same,outcome,PPP2CA (gene 5515),inactive
CCOC(=O)CC(SP(=S)(OC)OC)C(=O)OCC (configuration not stated),outcome,[12],inactive
same,outcome,[5],inactive
same,outcome,PPP2CA (gene 5515),inactive
same,outcome,[9],inactive
CC1=C(C(=O)Nc2ccccc2)SCCO1,outcome,[8],inactive
COC(=O)c1ccccc1C(=O)OC,outcome,[8],inactive
